# Measured values from PubChem BioAssay.
# Activity calls are given as the source filed them. How the calls were made is not given here.
# Target: Pantothenate synthetase (Mycobacterium tuberculosis (strain ATCC 25618 / H37Rv)) (UniProt P9WIL5)
# Assay: Recombinant Mtb pantothenate synthetase (PanC) inhibitors, coupled enzyme, confirmatory (AID 375);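 further: 0% = full reaction with vehicle and 100% = no enzyme background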
# Conditions: coupled enzyme assay; at 10 µM, stronger effect = higher value
# Chain of Pantothenate synthetase (Mycobacterium tuberculosis (strain ATCC 25618 / H37Rv)) (P9WIL5 whole entry, looked up): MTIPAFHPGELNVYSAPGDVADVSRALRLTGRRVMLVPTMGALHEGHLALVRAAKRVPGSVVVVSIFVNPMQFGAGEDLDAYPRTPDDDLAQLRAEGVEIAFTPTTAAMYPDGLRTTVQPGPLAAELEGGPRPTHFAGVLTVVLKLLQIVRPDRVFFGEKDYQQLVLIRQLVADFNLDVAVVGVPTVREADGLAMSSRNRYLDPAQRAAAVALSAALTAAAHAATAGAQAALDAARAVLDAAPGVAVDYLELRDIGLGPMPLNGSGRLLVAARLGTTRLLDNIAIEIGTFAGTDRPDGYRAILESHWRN
row,SMILES,inhibition
1,Cc1cccc(N2CCN(C(=O)C3CCCN(S(=O)(=O)c4c(C)noc4C)C3)CC2)c1C (stereo not drawn),0% (inactive)
2,N=c1ncn(CC(O)CN2CCOCC2)c2nc(N3CCOCC3)[nH]c12 (stereo not drawn),0% (inactive)
3,O=C(Cn1ncc2ccccc21)N1CCN(c2cccc(C(F)(F)F)c2)CC1,2% (inactive)
4,COc1cc(S(=O)(=O)N2CCOCC2)ccc1NC(=O)COC(=O)c1ccccn1,0% (inactive)
5,CCn1c(CCNC(=O)c2cccs2)nnc1SCC(=O)c1ccc(OC)cc1,0% (inactive)
6,O=C(CCn1c(=O)sc2ccccc21)NC1=NCCS1,3% (inactive)
7,CC(=O)c1cccc(NC(=O)N2CCCc3ccccc32)c1,1% (inactive)
8,CCOn1c(=O)c(=O)n(OCc2ccccc2)c2ccccc21,0% (inactive)
9,O=C(COC(=O)c1ccc(S(=O)(=O)Nc2ccccc2)cc1)NCCN1C(=O)CSC1=O,0% (inactive)
10,Cc1ccc(S(=O)(=O)N2CCN(C(=O)N3CCOCC3)C2C)cc1 (stereo not drawn),0% (inactive)
11,Cc1onc(-c2c(F)cccc2Cl)c1C(=O)Nc1nc2c(s1)CCCC2,0% (inactive)
12,Cc1cc(NC(=O)C23CCC(C)(c4nc5cc(Cl)c(Cl)cc5nc42)C3(C)C)no1 (stereo not drawn),0% (inactive)
13,Cc1cc(NC(=O)Cn2cnc3c2c(=O)n(C)c(=O)n3C)n(-c2ccccc2)n1,0% (inactive)
14,CCOc1cc(C2/C(=C(/O)c3ccc(OC(C)C)cc3)C(=O)C(=O)N2CCCOC)ccc1O (stereo not drawn),0% (inactive)
15,CC(C)Oc1ccc(C2C(C(=O)c3ccco3)=C(O)C(=O)N2CCCN(C)C)cc1 (stereo not drawn),0% (inactive)
16,CCc1nnc(NC(=O)CSc2nc3ccccc3s2)s1,2% (inactive)
17,O=C(COc1ccccc1)NCCSCc1ccco1,0% (inactive)
18,O=S(=O)(c1ccc2ccccc2c1)N(CC(O)CN1CCOCC1)c1ccccc1 (stereo not drawn),0% (inactive)
19,COc1ccccc1NC(=O)CSc1nnc(Cc2cccn2C)n1-c1ccc(F)cc1,0% (inactive)
20,Cc1cc(S(=O)(=O)N(Cc2ccccc2)Cc2ccc(N(C)C)cc2)ccc1-n1cnnn1,0% (inactive)
21,NC(=O)C1(N2CCCCC2)CCN(Cc2ccccc2Cl)CC1,0% (inactive)
22,O=C(NCc1ccco1)C1CC(=O)N(c2ccc(F)cc2)C1 (stereo not drawn),4% (inactive)
23,CC1(C)CC(CCNC(=O)c2ccco2)CC(C)(C)N1,0% (inactive)
